# From the supplement of paper PMC6555819
# Tested on: FXR:RXRa (NR concentration 270 nM, RXRa partner concentration 90 nM)
# Assay: PBM binding z-score (relative to random genomic background probes); higher = stronger binding; sequences stand for … in GC…GCGATTGACAGCGTAGAATGAAGG
# Outline: (§1)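 For binding z-scores, the reference was random background probes on custom Agilent 4×180K protein-binding microarrays. These arrays were incubated 1 h with ligand-free nuclear receptor dimers in PBS pH 7.4, 2% milk, 0.02% Triton X-100, 1 mM DTT, 0.2 mg/mL BSA and 0.4 mg/ml salmon testes DNA. Fluorescence was scanned after antibody detection of each partner (one per run) and regression-normalized.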
row,Sequence,PBM binding z-score
1,CGTCCAAGGCCAAGGTCAGTGAAAGAGACTCGAA,1.58
2,CCGACTGGGCCAAGGTTACCATAACGCACAGCCA,0.00014
3,AGTCATAGTTCAGGACGAGGTAACGTAAAGCACG,1.09
4,CGAACTAGGTCAAGGACAGTTAATCTCCGCACGC,3.29
5,ATCTCTAGGTAAAAGCTCAGTGAATCCCGAGGAT,-0.219
6,CGTCCAAGGTCGATGCTAGGTCAGTGAAAGCATT,1.61
7,CGTCCAAGGTCAATGCTAGGTCAGTCAAAGCATT,6.9
8,TCTTGTAGATCATTAGAGGTTAAGAAAGTGCGCT,1.06
9,CGAACGAGGGCATGATTTGATAGCAAATGCCGAT,0.047
10,CGGCCTAGGTCAGGGCCAGTATAGGAGGAACGTT,1.39
11,CAAACTAGGTCACAGAGGTCATAGTCCGTGCGTA,6.73
12,GCTAGCAGGCCATTTGGGTCATTCAATGACGGGC,0.317
13,CCTAATGGGCCAAGGTCATTGATCAGTCAAAGCA,3.25
14,GCGACTGGGGCATCAGCAGATTACCATAACTTAA,-0.359
15,TCTCGGAGGACACGAAGGTCCGAGCTTTCCAGAG,0.324
16,ACAGACAGATGAGTGAAGGTAACTCAGCTGGACG,0.536
17,CCTTACGGGTCACTCCAGGTAATAGCATCGGAGT,5.01
18,CCTACTGGCCCAAAAAGGTCATTGATGCCGATAA,3.63
19,CGAACTAGGTCAGAAGAGGACAGTGAAGGATGAT,1.71
20,ATACCAAGGTGATCGTGAGGTCGTGGATACTAAC,1.71

row,Sequence,PBM binding z-score
1,TGTCACAGTTCAAAGGTAACGTAAGTATCCACAC,4.13
2,ATCTCTAGGTAAAGATAATTCAGTGAATGCAAAT,0.311
3,TGTCAAAGTTCAAAGGTAAGGTAAGTATCCACAC,7.21
4,TCAGATAGGTAAATGCTAGGTGAAAGTCCGATCT,-0.114
5,CCTACTGGGCCAAAGGTCATTGAGTCCAATGCTC,4.97
6,GGAACGTGGGCATTCGAGTTGATAGCATGGCGAT,-0.541
7,TCTGCCAGGTCAGTTGGTCAGCTAACGAGCTGCC,1.42
8,ATCTCTAGGTAAAAGTTCCGTGAATCCCGAGGAT,0.485
9,TTTAGCAGGCCAGAGGGTCACTCAAGAGGTACGG,0.67
10,CGAACTAGGTCATCCAGGAAAGTGAATACATTGA,4.43
11,GATACAGGGTAAAGGCCAGAGTACGCGTATTGAT,0.103
12,TCTGCTAGGTCAACGATGTTCAGCTAATCTGCTA,3
13,TCGTGTAGGTTAGTCGGGGCATTCAGCCAACATA,0.782
14,CCGACTGGGGCATAAGGTTGCCATAAGCCAGCCC,-0.333
15,GATGCTAGGTCAGGTTGGTCAGCTAACGGGTACG,1.5
16,GCTACTGGGGCATCAGCAGGTTACCATAACTTAA,-0.035
17,GCTCAGAGGACAAGGTCAGAGCTTTGTCCGTAGA,1.98
18,CCAGACAGGTGTGAAGGTAACTCAGCCTCGATTA,-0.289
19,GCAGACAGGTGAAACGCAGGTAACTCAGGGTGGC,-0.388
20,TCATATAGGTAATACACGTGAAAGTCGGCATCTA,1.26

# Tested on: LXRa:RXRa (NR concentration 270 nM, RXRa partner concentration 90 nM)
# Assay: as above
# Outline: as §1
row,Sequence,PBM binding z-score
1,CGTCCAAGGCCAAGGTCAGTGAAAGAGACTCGAA,1.15
2,CCGACTGGGCCAAGGTTACCATAACGCACAGCCA,0.358
3,AGTCATAGTTCAGGACGAGGTAACGTAAAGCACG,1.13
4,CGAACTAGGTCAAGGACAGTTAATCTCCGCACGC,2.36
5,ATCTCTAGGTAAAAGCTCAGTGAATCCCGAGGAT,-0.28
6,CGTCCAAGGTCGATGCTAGGTCAGTGAAAGCATT,1.91
7,CGTCCAAGGTCAATGCTAGGTCAGTCAAAGCATT,5.33
8,TCTTGTAGATCATTAGAGGTTAAGAAAGTGCGCT,4.79
9,CGAACGAGGGCATGATTTGATAGCAAATGCCGAT,-0.148
10,CGGCCTAGGTCAGGGCCAGTATAGGAGGAACGTT,0.731
11,CAAACTAGGTCACAGAGGTCATAGTCCGTGCGTA,6.13
12,GCTAGCAGGCCATTTGGGTCATTCAATGACGGGC,0.0338
13,CCTAATGGGCCAAGGTCATTGATCAGTCAAAGCA,3.17
14,GCGACTGGGGCATCAGCAGATTACCATAACTTAA,-0.612
15,TCTCGGAGGACACGAAGGTCCGAGCTTTCCAGAG,-0.29
16,ACAGACAGATGAGTGAAGGTAACTCAGCTGGACG,-0.0158
17,CCTTACGGGTCACTCCAGGTAATAGCATCGGAGT,5.21
18,CCTACTGGCCCAAAAAGGTCATTGATGCCGATAA,4.47
19,CGAACTAGGTCAGAAGAGGACAGTGAAGGATGAT,1.24
20,ATACCAAGGTGATCGTGAGGTCGTGGATACTAAC,1.27

row,Sequence,PBM binding z-score
1,TGTCACAGTTCAAAGGTAACGTAAGTATCCACAC,3.82
2,ATCTCTAGGTAAAGATAATTCAGTGAATGCAAAT,0.4
3,TGTCAAAGTTCAAAGGTAAGGTAAGTATCCACAC,6.56
4,TCAGATAGGTAAATGCTAGGTGAAAGTCCGATCT,0.46
5,CCTACTGGGCCAAAGGTCATTGAGTCCAATGCTC,5.37
6,GGAACGTGGGCATTCGAGTTGATAGCATGGCGAT,-0.612
7,TCTGCCAGGTCAGTTGGTCAGCTAACGAGCTGCC,0.919
8,ATCTCTAGGTAAAAGTTCCGTGAATCCCGAGGAT,0.395
9,TTTAGCAGGCCAGAGGGTCACTCAAGAGGTACGG,0.761
10,CGAACTAGGTCATCCAGGAAAGTGAATACATTGA,2.64
11,GATACAGGGTAAAGGCCAGAGTACGCGTATTGAT,-0.0959
12,TCTGCTAGGTCAACGATGTTCAGCTAATCTGCTA,2.22
13,TCGTGTAGGTTAGTCGGGGCATTCAGCCAACATA,0.838
14,CCGACTGGGGCATAAGGTTGCCATAAGCCAGCCC,-0.188
15,GATGCTAGGTCAGGTTGGTCAGCTAACGGGTACG,1.03
16,GCTACTGGGGCATCAGCAGGTTACCATAACTTAA,-0.127
17,GCTCAGAGGACAAGGTCAGAGCTTTGTCCGTAGA,1.73
18,CCAGACAGGTGTGAAGGTAACTCAGCCTCGATTA,-0.378
19,GCAGACAGGTGAAACGCAGGTAACTCAGGGTGGC,0.00311
20,TCATATAGGTAATACACGTGAAAGTCGGCATCTA,0.929
